# Measurements: PubChem BioAssay AID588499 (NMMLSC, 2011)
# About 610 (0.17%) of roughly 360,000 compounds were called active. About 2% were inconclusive and are not listed. What follows is part of a selection rich in actives, with near analogues and random picks from the rest. Values without a mark were called inactive. Rule as the data show it: active = inhibition above about 30%; inconclusive = no clear call, values can overlap the other calls; inactive = below that.
# System: Botulinum neurotoxin type A light chain protease (Clostridium botulinum A str. ATCC 3502)
# Assay: blockers of BoNT/A LC substrate cleavage – biochemical, flow cytometry, MLPCN library, primary screen (AID 588499); also: plate controls were buffer without enzyme for full effect and enzyme alone for no effect
# Conditions: multiplex microsphere protease substrate cleavage, at 10 µM, hits give high values
row,SMILES,inhibition
1,CC1=CC(=C(C#N)c2nc3ccccc3s2)C=C(C)N1c1ccc(F)cc1F,48.3% (active)
2,CN1CCN(C(=O)c2ccc(NC(=O)c3ccc(Br)o3)cc2)CC1,0.8%
3,CNC(=O)Nc1cc(C(C)(C)C)no1,0%
4,CCn1c(O)c(N=NC2=NC(=O)CS2)c2cc(C)ccc21,-0.3%
5,COc1ccc(OC)c(NC(=O)C2CCCN2S(=O)(=O)c2cccc3nsnc23)c1 (stereo unspecified),0.9%
6,CCOC(=O)N(C)c1c(CC)nc2c(OCc3ccccc3C(=O)OC)cccn12,-0.1%
7,CC(C)C1N=C2c3ccccc3N=C(SCC(=O)c3ccc(O)c(O)c3)N2C1=O (stereo unspecified),0.1%
8,Cc1cc(Br)ccc1NC(=O)CCCOc1cc(=O)n(C)c2ccccc12,0%
9,Cc1ccc(SCC(=O)NNC(=O)c2ccc(S(C)(=O)=O)cc2)cc1,0.3%
10,CCOC(=O)C1CCN(C(=O)CN2C(=O)c3cccnc3Oc3ccc(C)cc32)CC1,-1%
11,O=C(O)c1ccc2c(=O)n3c(nc2c1)/C(=C/c1ccc(OC(F)F)cc1OC(F)F)CC3,-1.9%
12,O=C(CNC(=O)c1ccccc1F)c1ccc(Br)cc1,0.8%
13,COc1ccc(C(=O)Nc2nc(-c3ccc(OC)cc3)c(-c3ccc([N+](=O)[O-])cc3)s2)cc1,40.2% (active)
14,O=C(O)CN(Cc1ccco1)S(=O)(=O)c1ccc(F)cc1,-0.4%
15,CCOC(=O)C1CCN(C(=O)Cc2c(C(=O)O)[nH]c3ccccc23)CC1,-4.4%
16,O=C(OCC(=O)c1c[nH]c2ccccc12)c1cccc(O)c1,0.8%
17,Cc1cc(-c2nnc(CCC(=O)NC(c3ccccc3)c3ccccc3)o2)no1,0.3%
18,O=C(Cn1cnc2c(OCc3ccccc3)ncnc21)NCc1nc2ccccc2[nH]1,-0.1%
19,Cc1csc(Nc2ccc(Cl)cc2)[n+]1-c1ccc(Cl)cc1,-2%
20,Cc1[nH]c2ccccc2c1/C=N/NC(=O)CNC(=O)c1ccc2c(c1)OCO2,0.6%
21,O=C(CC(NC(=O)c1ccccc1)c1ccccc1)Nc1ccc(F)c(F)c1 (stereo unspecified),-0.5%
22,CC1CCc2c(sc3nc4n(c(=O)c23)CCS4)C1 (stereo unspecified),52.4% (active)

row,SMILES,inhibition
1,CCOCC(=O)NCc1ccc2c(c1)cc(C)n2C,6%
2,CCOc1ncccc1C(=O)OCC(=O)NC1CC1,-0.4%
3,O=C1[C@@H]2C(c3cccnc3)=NO[C@@H]2C(=O)N1c1ccc(Cl)cc1Cl,-0.1%
4,Cn1nc(N)c2ncc(C(Cl)(Cl)Cl)nc21,0%
5,CCC(Cc1ccccc1)NC(=O)C1CCCCC1 (stereo unspecified),0.2%
6,CC(=O)Nc1ccc(-c2ccnc3c2CC(C(=O)NC(C)C)O3)cc1 (stereo unspecified),0.1%
7,C[C@H](CO)N1C[C@H](C)[C@@H](CN(C)C(=O)C2CCCCC2)OCc2cnnn2CCCC1=O,-0.2%
8,Cc1c(CC(=O)N2CCN(C(=O)C3COc4ccccc4O3)CC2)c(=O)oc2c(O)c(O)ccc12 (stereo unspecified),3.7%
9,CCNC(=S)N1CCN(c2ncccn2)CC1,1.2%
10,COc1ccc(C(=O)NC(=S)N2CCNC(=O)C2CC(=O)OC(C)C)cc1 (stereo unspecified),-0.1%
11,CC1(C(=O)Nc2cccc(Oc3ccccc3)c2)CCN1Cc1ccccc1Cl (stereo unspecified),-0.1%
12,Cc1ccc2[nH]c(C(=O)O)c(NC(=O)c3ccccc3[N+](=O)[O-])c2c1,0.9%
13,Cc1onc(-c2ccccc2Cl)c1C(=O)N(Cc1ccc(N(C)C)cc1)C(C)C,-3.2%
14,Cc1ccc(S(=O)(=O)N2CC[C@H]3[C@@H](C2)C(=O)C[C@@H](c2ccccc2)N3S(=O)(=O)c2ccc(C)cc2)cc1,-0.4%
15,Cc1cc(N2CCCC2)ccc1NC(=O)COc1ccc(Cl)cc1,-8.3%
16,COc1ccc(C(c2nnnn2Cc2cccs2)N2CCN(c3ccccc3)CC2)cc1OC (stereo unspecified),-0.3%
17,Cc1cccc(NC(=S)NCc2ccc3[nH]c4c(c3c2)CCCC4)c1,0.2%
18,CSCC[C@H](NC(=O)NCc1cccs1)C(=O)O,-0.9%
19,Cc1ccc(-c2nc(-c3cccnc3)sc2CC(=O)Nc2ccc(C)c(Cl)c2)cc1,51.4% (active)
20,Cc1nc(-c2ccc(F)cc2)c(CC(=O)Nc2cccc(S(=O)(=O)N3CCOCC3)c2)s1,1.2%
21,CCCN(C(=O)CSc1nnnn1C)c1c(N)n(Cc2ccccc2)c(=O)[nH]c1=O,-0.4%
22,O=C(NCCc1ccco1)C(=O)NCCC1CCCCN1S(=O)(=O)c1ccccc1 (stereo unspecified),-3.9%

row,SMILES,inhibition
1,COc1cc(/C=C2/SC(=S)N(Cc3ccccc3)C2=O)cc(OC)c1O,39.9% (active)
2,CN(C(=O)CCn1c(=S)oc2ccccc21)C1CCCCC1,0.7%
3,CN1CC(c2ccccc2)C2(COc3ccccc3C2=O)C12C(=O)Nc1ccccc12 (stereo unspecified),-0.4%
4,Cc1ccc(CCn2c3c(c4ccccc42)CN(C)CC3)cn1,1.5%
5,COc1cccc(-c2cc3nc4c(c(N5CCC6(CC5)OCCO6)n3n2)CCCC4)c1,0.1%
6,O=C(CN1C(=O)c2ccc([N+](=O)[O-])cc2C1=O)Nc1nnc(C2CC2)s1,-0.6%
7,Cc1cc([N+](=O)[O-])nn1Cc1ccc(F)cc1,-0.3%
8,COc1ccc(CCNC(=O)C2CC3Cn4c(nc5cc(C)c(C)cc54)C3N2C)cc1 (stereo unspecified),-0.2%
9,COc1cc(/C=C2\SC(=S)N(Nc3ncc(C(F)(F)F)cc3Cl)C2=O)cc(OC)c1OC,82.7% (active)
10,O=C(C[n+]1cc(Br)cc2ccccc21)c1ccc(F)cc1,120% (active)
11,COC(=O)C[n+]1cccc2ccccc21,28.6%
12,CCOc1ccc(-n2c(SCC(=O)OC)nc3sc4c(c3c2=O)CCN(C)C4)cc1,26.5%
13,Cc1ccccc1S(=O)(=O)NC(=O)C1(C)CCN1C(=O)C1(c2ccc(Cl)cc2)CC1 (stereo unspecified),-0.5%
14,Cc1cc(C)c2c(c1)cc(C)c1nnc(SCC(=O)Nc3cc(C)on3)n12,-0.7%
15,Cc1cccc2cc3c(N)c(C(=O)N4CCCc5ccccc54)sc3nc12,54.5% (active)
16,CCCSc1nc2sc3c(c2c(=O)n1-c1ccc(OC)cc1)CCN(C)C3,49.9% (active)
17,COc1ccc(CCNC(=S)N2CCN(S(=O)(=O)c3ccc(F)cc3)CC2)cc1,0.6%
18,O=C(c1cccc(-n2cccc2)c1)N1CCN(S(=O)(=O)c2ccc(F)cc2)CC1,-0.8%
19,CCCn1nnc2sc3c(c2c1=O)CCC(C)C3 (stereo unspecified),0.3%
20,CCCCCCN1CCN(C2CN(Cc3cn(CCCCCC)nn3)S(=O)(=O)C2)CC1 (stereo unspecified),-0.3%
21,C[C@@H]1CN([C@@H](C)CO)C(=O)CCCn2nncc2CO[C@@H]1CN(C)S(=O)(=O)c1ccc(-c2ccccc2)cc1,-0.4%
22,O=C(CSc1nncn1-c1cccnc1)N1CCOCC1,-0.7%

row,SMILES,inhibition
1,Cc1ccc(C(=O)N2CCCc3ccccc32)c(Cl)c1,-0.5%
2,CN1C(=O)/C(=C\c2ccc(-c3ccccc3)o2)SC1=S,66.9% (active)
3,CC1CCCCC1NC(=O)NC(=O)COC(=O)C1=NN(c2ccccc2)C(=O)CC1 (stereo unspecified),-0.8%
4,CC1(C(=O)NCc2ccc3c(c2)OCO3)CCN1C(=O)Cc1cccs1 (stereo unspecified),-0.2%
5,CN(CC(=O)Nc1ccc(F)cc1)CC(=O)N1CCCCC1,0.4%
6,O=C(Nc1ccc2cn[nH]c2c1)c1ccc(S(=O)(=O)N2CCOCC2)cc1,-1.3%
7,COc1ccc(S(=O)(=O)N(CCCN2CCCC2=O)Cc2cc3c(C)ccc(C)c3[nH]c2=O)cc1,0.4%
8,CC1(C(=O)NS(=O)(=O)C2CC2)CCCN(C(=O)CSc2ccccc2)C1 (stereo unspecified),0.5%
9,CCOC(=O)c1ccn(-c2nc(-c3ccco3)cc(C(F)(F)F)n2)n1,0.1%
10,NC(=O)c1ccc(N2CCCC2)nc1,0.8%
11,CC(NCc1nc2ccccc2n1C)C12CC3CC(CC(C3)C1)C2 (stereo unspecified),0%
12,COc1ccc(NC(=O)COc2ccc(C(=O)c3ccc(F)cc3)cc2)cc1S(N)(=O)=O,-1%
13,CC(C)C(C)(C#N)NC(=O)CSc1nncn1-c1ccccc1 (stereo unspecified),-0.7%
14,CC(C)c1nc(CNC(=O)CC2C(=O)NCCN2Cc2cccc(F)c2F)cs1 (stereo unspecified),0%
15,COc1cc(-c2nnc(Cn3cc(C(F)(F)F)ccc3=O)o2)cc(OC)c1OC,0.9%
16,COc1ccc(-c2[nH][nH]c(=O)c2NC(=O)c2ccc([N+](=O)[O-])cc2)cc1,0.1%
17,CN=c1scc(-c2cc(OC)ccc2OC)n1/N=C/c1c(C)[nH]c2ccccc12,7.7%
18,Cc1onc(-c2c(F)cccc2Cl)c1C(=O)OCC(=O)N1C(C)CCCC1C (stereo unspecified),0.1%
19,Cc1ccc(Cc2c(-c3ccco3)nc3ccc(Cl)cn23)cc1,4.3%
20,CCOc1ccc(C(C)=O)cc1COC(=O)CNC(=O)c1cccs1,-0.9%
